Laboratory results reported in PubChem BioAssay AID1159580 (chemical genetic matrix, 2015).
Among all 5,500 compounds or so, about 2,000 (36%) were called active. Not shown: some 18% with an inconclusive outcome. Rule as the data show it: active = normalized growth mostly below about 0.91 (no sharp cut-off); inconclusive = no clear call, values can overlap the other calls; inactive = mostly above about 0.92. Some of the results follow.

Assay: chemical genetic growth profiling, strain panel (AID 1159580);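 also: tested at 20 µM; growth read once vehicle control cultures reached saturation at 30 °C; 1 = growth at the plate median or of vehicle wells; lower values mean less growth of the strain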
Conditions: growth OD

Measured: normalized growth

CC(CN1c2ccccc2Sc2cccnc21)N(C)C (stereo not given)
inactive: S. cerevisiae deletion strains, locus YAL013W, strain DEP1, active compounds read low 1.02 | S. cerevisiae deletion strains, locus YBR021W, strain FUR4, active compounds read low 0.987 | S. cerevisiae deletion strains, locus YBR229C, strain ROT2, active compounds read low 1.02 | S. cerevisiae deletion strains, locus YCL029C, strain bik1, active compounds read low 0.988 | S. cerevisiae deletion strains, locus YDL035C, strain GPR1, active compounds read low 1.02 | S. cerevisiae deletion strains, locus YDL074C, strain BRE1, active compounds read low 1.04 | S. cerevisiae deletion strains, locus YDL101C, strain DUN1, active compounds read low 1.03 | S. cerevisiae deletion strains, locus YDL134C, strain PPH21, active compounds read low 1.01 | S. cerevisiae deletion strains, locus YDL192W, strain arf1, active compounds read low 0.993 | S. cerevisiae deletion strains, locus YDR101C, strain arx1, active compounds read low 0.979 | S. cerevisiae deletion strains, locus YDR150W, strain NUM1, active compounds read low 1.02 | S. cerevisiae deletion strains, locus YDR162C, strain NBP2, active compounds read low 1.04 | S. cerevisiae deletion strains, locus YDR318W, strain mcm21, active compounds read low 0.983 | S. cerevisiae deletion strains, locus YDR388W, active compounds read low 0.994 | S. cerevisiae deletion strains, locus YDR502C, strain sam2, active compounds read low 1.01 | S. cerevisiae deletion strains, locus YEL061C, strain CIN8, active compounds read low 1.02 | S. cerevisiae deletion strains, locus YER110C, active compounds read low 0.978 | S. cerevisiae deletion strains, locus YER155C, strain BEM2, active compounds read low 1.01 | S. cerevisiae deletion strains, locus YER167W, strain BCK2, active compounds read low 1.02 | S. cerevisiae deletion strains, locus YGL078C, strain dbp3, active compounds read low 0.988 | S. cerevisiae deletion strains, locus YGL086W, strain mad1, active compounds read low 0.992 | S. cerevisiae deletion strains, locus YGL248W, strain PDE1, active compounds read low 1.02 | S. cerevisiae deletion strains, locus YGR078C, strain PAC10, active compounds read low 1.02 | S. cerevisiae deletion strains, locus YGR135W, strain pre9, active compounds read low 1.01 | S. cerevisiae deletion strains, locus YGR229C, strain SMI1, active compounds read low 1.05 | S. cerevisiae deletion strains, locus YGR252W, strain gcn5, active compounds read low 0.956 | S. cerevisiae deletion strains, locus YHR030C, strain SLT2, active compounds read low 1.01 | S. cerevisiae deletion strains, locus YHR079C, strain IRE1 (second series), active compounds read low 0.999 | S. cerevisiae deletion strains, locus YHR094C, strain hxt1, active compounds read low 1 | S. cerevisiae deletion strains, locus YHR129C, strain ARP1, active compounds read low 1 | S. cerevisiae deletion strains, locus YHR200W, strain rpn10, active compounds read low 0.995 | S. cerevisiae deletion strains, locus YIL066C, strain RNR3, active compounds read low 1.01 | S. cerevisiae deletion strains, locus YIL073C, strain SPO22, active compounds read low 0.999 | S. cerevisiae deletion strains, locus YIL125W, strain kgd1, active compounds read low 0.999 | S. cerevisiae deletion strains, locus YIR030C, strain dcg1, active compounds read low 0.992 | S. cerevisiae deletion strains, locus YJL095W, strain BCK1, active compounds read low 1.01 | S. cerevisiae deletion strains, locus YJL134W, strain LCB3, active compounds read low 1.05 | S. cerevisiae deletion strains, locus YJL168C, strain set2, active compounds read low 0.998 | S. cerevisiae deletion strains, locus YJL187C, strain SWE1 (second series), active compounds read low 1.02 | S. cerevisiae deletion strains, locus YJR043C, strain POL32, active compounds read low 1.01 | S. cerevisiae deletion strains, locus YJR075W, strain HOC1, active compounds read low 1.02 | S. cerevisiae deletion strains, locus YKL009W, strain mrt4, active compounds read low 1 | S. cerevisiae deletion strains, locus YKL068W, active compounds read low 1 | S. cerevisiae deletion strains, locus YKL085W, strain MDH1 (second series), active compounds read low 0.995 | S. cerevisiae deletion strains, locus YKL085W, strain MDH1, active compounds read low 0.995 | S. cerevisiae deletion strains, locus YKL190W, strain CNB1, active compounds read low 1.03 | S. cerevisiae deletion strains, locus YKR001C, strain vps1, active compounds read low 0.999 | S. cerevisiae deletion strains, locus YLR039C, strain RIC1, active compounds read low 1.06 | S. cerevisiae deletion strains, locus YLR058C, strain SHM2, active compounds read low 1.01 | S. cerevisiae deletion strains, locus YLR102C, strain apc9, active compounds read low 0.991 | S. cerevisiae deletion strains, locus YLR262C, strain YPT6, active compounds read low 1.15 | S. cerevisiae deletion strains, locus YLR268W, strain sec22, active compounds read low 0.998 | S. cerevisiae deletion strains, locus YLR330W, strain CHS5, active compounds read low 1.01 | S. cerevisiae deletion strains, locus YLR342W, strain FKS1 (second series), active compounds read low 1.03 | S. cerevisiae deletion strains, locus YLR371W, strain rom2, active compounds read low 0.995 | S. cerevisiae deletion strains, locus YLR418C, strain cdc73, active compounds read low 1.04 | S. cerevisiae deletion strains, locus YML016C, strain PPZ1, active compounds read low 1.02 | S. cerevisiae deletion strains, locus YML032C, strain rad52, active compounds read low 0.989 | S. cerevisiae deletion strains, locus YML124C, strain tub3, active compounds read low 0.998 | S. cerevisiae deletion strains, locus YMR078C, strain ctf18, active compounds read low 0.999 | S. cerevisiae deletion strains, locus YMR223W, strain ubp8, active compounds read low 0.995 | S. cerevisiae deletion strains, locus YMR263W, strain SAP30, active compounds read low 1.03 | S. cerevisiae deletion strains, locus YMR307W, strain GAS1, active compounds read low 1.06 | S. cerevisiae deletion strains, locus YNL067W, strain RPL9B, active compounds read low 1.02 | S. cerevisiae deletion strains, locus YNL128W, strain TEP1, active compounds read low 1.02 | S. cerevisiae deletion strains, locus YNL153C, strain GIM3, active compounds read low 1.03 | S. cerevisiae deletion strains, locus YNL233W, strain BNI4, active compounds read low 1.01 | S. cerevisiae deletion strains, locus YNL250W, strain rad50, active compounds read low 0.992 | S. cerevisiae deletion strains, locus YNL271C, strain bni1, active compounds read low 1.01 | S. cerevisiae deletion strains, locus YNL298W, strain CLA4, active compounds read low 0.988 | S. cerevisiae deletion strains, locus YNL307C, strain MCK1, active compounds read low 0.991 | S. cerevisiae deletion strains, locus YNL322C, strain KRE1, active compounds read low 1.01 | S. cerevisiae deletion strains, locus YNR052C, strain pop2, active compounds read low 0.994 | S. cerevisiae deletion strains, locus YOL006C, strain TOP1, active compounds read low 1.03 | S. cerevisiae deletion strains, locus YOL012C, strain htz1 0.957 | S. cerevisiae deletion strains, locus YOL147C, strain pex11, active compounds read low 0.991 | S. cerevisiae deletion strains, locus YOR061W, strain CKA2, active compounds read low 1.02 | S. cerevisiae deletion strains, locus YOR069W, strain VPS5, active compounds read low 1 | S. cerevisiae deletion strains, locus YOR136W, strain idh2, active compounds read low 0.979 | S. cerevisiae deletion strains, locus YOR144C, strain elg1, active compounds read low 0.999 | S. cerevisiae deletion strains, locus YOR184W, strain ser1, active compounds read low 0.985 | S. cerevisiae deletion strains, locus YOR316C, strain cot1, active compounds read low 0.997 | S. cerevisiae deletion strains, locus YPL055C, strain LGE1, active compounds read low 1.04 | S. cerevisiae deletion strains, locus YPL241C, strain CIN2, active compounds read low 1 | S. cerevisiae deletion strains, locus YPR119W, strain clb2, active compounds read low 0.995 | S. cerevisiae deletion strains, locus YPR141C, strain kar3, active compounds read low 0.997 | S. cerevisiae deletion strains, locus YPR163C, strain tif3, active compounds read low 1 | S. cerevisiae deletion strains, locus YPR167C, strain met16, active compounds read low 1 | S. cerevisiae deletion strains, strain wtn01, active compounds read low 1.01 | S. cerevisiae strains, strain wild type, active compounds read low 1.01
